Assay results: the supplement of paper PMC11732987, “Enantioselective OTUD7B fragment discovery through chemoproteomics screening and high-throughput optimisation” (Communications Chemistry, 2025)

Experiments:
Assay in all cases: log2 ratio of Biotin-Ahx-Ub-VS probe labelling (fragment/DMSO); higher = less target engagement (more negative = stronger competition), active = hit call of the paper (q ≤ 0.05, log2 ratio ≤ -1)
Conditions in all cases: compound concentration: 200 uM; treatment time: 3 h
OTUD6B = target: T1, OTUD6B (UniProt Q8N6M0)
T1 sequence (whole entry): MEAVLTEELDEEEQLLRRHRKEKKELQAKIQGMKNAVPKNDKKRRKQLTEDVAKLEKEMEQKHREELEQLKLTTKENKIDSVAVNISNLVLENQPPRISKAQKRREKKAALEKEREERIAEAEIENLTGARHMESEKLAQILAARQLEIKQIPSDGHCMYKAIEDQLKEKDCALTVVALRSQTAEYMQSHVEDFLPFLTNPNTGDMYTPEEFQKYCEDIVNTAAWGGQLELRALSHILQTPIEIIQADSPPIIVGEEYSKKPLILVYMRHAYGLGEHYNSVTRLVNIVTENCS
How it was run: (§1)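 Labelling with Biotin-Ahx-Ub-VS (0.5 µM final, 1 h) followed a 3 h triplicate treatment of HEK293T lysate (495 µg per sample, Tris/CHAPS/IGEPAL buffer with protease inhibitors) with fragment at 200 µM or vehicle. Labelled DUBs were NeutrAvidin-enriched, digested with LysC and trypsin, and run by diaPASEF LC-MS/MS. The values, average log2 fragment/vehicle ratios by unpaired t-test, come from global-median-normalised Spectronaut label-free quantities. Proteins with ≥2 unique peptides were used.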

OTUD7B = target: T2, OTUD7B (UniProt Q6GQQ9)
T2 sequence (whole entry): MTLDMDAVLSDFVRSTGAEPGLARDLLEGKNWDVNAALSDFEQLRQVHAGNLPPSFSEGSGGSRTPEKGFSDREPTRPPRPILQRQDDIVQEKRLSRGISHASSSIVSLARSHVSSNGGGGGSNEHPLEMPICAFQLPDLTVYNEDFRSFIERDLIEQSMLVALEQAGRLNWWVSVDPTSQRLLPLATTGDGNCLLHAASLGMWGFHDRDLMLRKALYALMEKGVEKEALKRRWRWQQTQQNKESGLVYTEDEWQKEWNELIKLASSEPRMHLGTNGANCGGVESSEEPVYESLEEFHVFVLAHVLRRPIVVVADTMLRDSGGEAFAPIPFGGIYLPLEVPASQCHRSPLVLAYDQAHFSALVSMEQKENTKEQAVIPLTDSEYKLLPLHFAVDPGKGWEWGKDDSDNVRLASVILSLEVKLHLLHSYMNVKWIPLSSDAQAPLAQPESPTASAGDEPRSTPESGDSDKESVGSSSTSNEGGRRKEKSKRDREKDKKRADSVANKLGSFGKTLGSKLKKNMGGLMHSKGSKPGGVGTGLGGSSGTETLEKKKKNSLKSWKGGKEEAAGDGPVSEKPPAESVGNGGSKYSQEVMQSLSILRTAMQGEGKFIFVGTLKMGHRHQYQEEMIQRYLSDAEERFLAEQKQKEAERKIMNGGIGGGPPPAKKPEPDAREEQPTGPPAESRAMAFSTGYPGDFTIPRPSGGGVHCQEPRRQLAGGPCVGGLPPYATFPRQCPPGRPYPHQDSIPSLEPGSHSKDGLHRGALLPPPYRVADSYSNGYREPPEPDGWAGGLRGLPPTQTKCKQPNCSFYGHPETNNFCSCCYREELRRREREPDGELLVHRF
How it was run: as §1

PRPF8 = PRPF8 (UniProt Q6P2Q9)
How it was run: as §1

PSMD7 = target: T3, PSMD7 (UniProt P51665)
T3 sequence (whole entry): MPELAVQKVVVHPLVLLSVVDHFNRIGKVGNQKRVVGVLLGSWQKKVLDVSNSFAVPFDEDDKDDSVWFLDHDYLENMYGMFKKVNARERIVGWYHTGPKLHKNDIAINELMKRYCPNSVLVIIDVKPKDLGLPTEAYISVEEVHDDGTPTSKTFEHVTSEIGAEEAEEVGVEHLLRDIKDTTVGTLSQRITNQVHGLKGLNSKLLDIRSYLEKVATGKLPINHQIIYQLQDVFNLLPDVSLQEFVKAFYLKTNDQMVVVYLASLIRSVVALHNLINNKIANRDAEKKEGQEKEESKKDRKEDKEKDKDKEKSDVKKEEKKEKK
How it was run: as §1

UCHL1 = UCHL1 (UniProt P09936)
How it was run: as §1

UCHL3 = target: T4, UCHL3 (UniProt P15374)
T4 sequence (whole entry): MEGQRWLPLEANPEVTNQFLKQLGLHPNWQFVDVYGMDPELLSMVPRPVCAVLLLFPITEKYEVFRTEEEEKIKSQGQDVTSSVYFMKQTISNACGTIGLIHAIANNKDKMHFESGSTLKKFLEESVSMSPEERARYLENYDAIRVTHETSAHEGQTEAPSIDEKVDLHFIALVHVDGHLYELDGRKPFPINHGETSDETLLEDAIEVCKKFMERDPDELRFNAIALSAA
How it was run: as §1

UCHL5 = target: T5, UCHL5 (UniProt Q9Y5K5)
T5 sequence (whole entry): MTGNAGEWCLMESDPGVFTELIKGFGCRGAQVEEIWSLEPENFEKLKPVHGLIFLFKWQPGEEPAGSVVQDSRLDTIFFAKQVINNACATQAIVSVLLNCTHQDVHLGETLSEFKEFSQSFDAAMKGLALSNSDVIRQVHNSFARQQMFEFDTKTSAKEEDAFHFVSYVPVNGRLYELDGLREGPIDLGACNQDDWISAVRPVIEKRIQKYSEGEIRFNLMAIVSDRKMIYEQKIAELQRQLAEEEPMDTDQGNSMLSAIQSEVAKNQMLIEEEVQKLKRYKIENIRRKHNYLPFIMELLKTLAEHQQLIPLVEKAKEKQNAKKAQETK
How it was run: as §1

USP10 = USP10 (UniProt Q14694)
How it was run: as §1

USP15 = target: T6, USP15 (UniProt Q9Y4E8)
T6 sequence (whole entry): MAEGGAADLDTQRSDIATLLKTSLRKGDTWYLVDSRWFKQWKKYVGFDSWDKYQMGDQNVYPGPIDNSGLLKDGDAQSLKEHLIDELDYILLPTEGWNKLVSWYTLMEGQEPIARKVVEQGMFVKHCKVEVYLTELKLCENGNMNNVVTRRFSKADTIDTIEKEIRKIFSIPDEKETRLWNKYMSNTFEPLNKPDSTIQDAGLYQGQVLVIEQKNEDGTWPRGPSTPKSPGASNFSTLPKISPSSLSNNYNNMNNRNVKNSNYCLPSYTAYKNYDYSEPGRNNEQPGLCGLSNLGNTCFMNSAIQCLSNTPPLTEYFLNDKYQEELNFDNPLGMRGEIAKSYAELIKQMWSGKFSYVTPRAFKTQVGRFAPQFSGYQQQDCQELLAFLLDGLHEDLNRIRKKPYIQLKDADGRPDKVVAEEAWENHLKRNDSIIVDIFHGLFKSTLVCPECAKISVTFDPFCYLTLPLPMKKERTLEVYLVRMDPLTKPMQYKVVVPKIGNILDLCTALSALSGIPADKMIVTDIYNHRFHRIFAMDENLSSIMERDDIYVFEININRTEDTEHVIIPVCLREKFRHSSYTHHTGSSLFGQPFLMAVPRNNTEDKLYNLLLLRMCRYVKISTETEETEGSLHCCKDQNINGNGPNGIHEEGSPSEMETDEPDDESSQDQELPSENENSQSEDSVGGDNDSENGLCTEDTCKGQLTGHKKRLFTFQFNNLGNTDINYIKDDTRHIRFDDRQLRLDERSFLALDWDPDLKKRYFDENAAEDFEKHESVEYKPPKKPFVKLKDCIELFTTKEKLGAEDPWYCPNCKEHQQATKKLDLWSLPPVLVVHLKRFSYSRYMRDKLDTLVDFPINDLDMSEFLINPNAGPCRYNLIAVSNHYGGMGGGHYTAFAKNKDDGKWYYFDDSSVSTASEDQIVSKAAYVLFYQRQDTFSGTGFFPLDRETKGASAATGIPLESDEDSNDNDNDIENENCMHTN
How it was run: as §1

USP16 = USP16 (UniProt Q9Y5T5)
How it was run: as §1

Measured: log2 ratio of Biotin-Ahx-Ub-VS probe labelling

Sequence of USP10 (Q14694 whole entry): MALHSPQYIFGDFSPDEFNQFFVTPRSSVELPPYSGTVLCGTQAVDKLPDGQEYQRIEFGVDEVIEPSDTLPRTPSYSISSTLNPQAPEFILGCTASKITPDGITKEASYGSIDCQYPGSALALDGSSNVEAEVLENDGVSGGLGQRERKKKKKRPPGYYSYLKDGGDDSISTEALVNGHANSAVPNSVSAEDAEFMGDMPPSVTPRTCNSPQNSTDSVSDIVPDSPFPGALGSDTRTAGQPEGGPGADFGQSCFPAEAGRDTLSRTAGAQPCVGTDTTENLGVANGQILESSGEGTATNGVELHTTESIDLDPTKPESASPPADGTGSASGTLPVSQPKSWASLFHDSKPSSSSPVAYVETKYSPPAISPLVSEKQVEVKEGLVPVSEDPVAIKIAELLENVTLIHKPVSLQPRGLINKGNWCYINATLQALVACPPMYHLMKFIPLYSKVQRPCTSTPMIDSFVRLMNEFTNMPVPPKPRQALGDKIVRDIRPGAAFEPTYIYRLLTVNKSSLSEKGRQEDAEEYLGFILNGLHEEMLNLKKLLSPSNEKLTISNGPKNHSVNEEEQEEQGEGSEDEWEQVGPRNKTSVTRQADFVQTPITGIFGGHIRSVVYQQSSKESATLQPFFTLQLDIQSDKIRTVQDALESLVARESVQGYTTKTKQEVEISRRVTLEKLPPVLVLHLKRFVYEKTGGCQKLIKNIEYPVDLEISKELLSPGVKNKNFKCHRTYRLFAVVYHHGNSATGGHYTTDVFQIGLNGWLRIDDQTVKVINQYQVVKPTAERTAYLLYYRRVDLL
Sequence of USP16 (Q9Y5T5 whole entry, looked up): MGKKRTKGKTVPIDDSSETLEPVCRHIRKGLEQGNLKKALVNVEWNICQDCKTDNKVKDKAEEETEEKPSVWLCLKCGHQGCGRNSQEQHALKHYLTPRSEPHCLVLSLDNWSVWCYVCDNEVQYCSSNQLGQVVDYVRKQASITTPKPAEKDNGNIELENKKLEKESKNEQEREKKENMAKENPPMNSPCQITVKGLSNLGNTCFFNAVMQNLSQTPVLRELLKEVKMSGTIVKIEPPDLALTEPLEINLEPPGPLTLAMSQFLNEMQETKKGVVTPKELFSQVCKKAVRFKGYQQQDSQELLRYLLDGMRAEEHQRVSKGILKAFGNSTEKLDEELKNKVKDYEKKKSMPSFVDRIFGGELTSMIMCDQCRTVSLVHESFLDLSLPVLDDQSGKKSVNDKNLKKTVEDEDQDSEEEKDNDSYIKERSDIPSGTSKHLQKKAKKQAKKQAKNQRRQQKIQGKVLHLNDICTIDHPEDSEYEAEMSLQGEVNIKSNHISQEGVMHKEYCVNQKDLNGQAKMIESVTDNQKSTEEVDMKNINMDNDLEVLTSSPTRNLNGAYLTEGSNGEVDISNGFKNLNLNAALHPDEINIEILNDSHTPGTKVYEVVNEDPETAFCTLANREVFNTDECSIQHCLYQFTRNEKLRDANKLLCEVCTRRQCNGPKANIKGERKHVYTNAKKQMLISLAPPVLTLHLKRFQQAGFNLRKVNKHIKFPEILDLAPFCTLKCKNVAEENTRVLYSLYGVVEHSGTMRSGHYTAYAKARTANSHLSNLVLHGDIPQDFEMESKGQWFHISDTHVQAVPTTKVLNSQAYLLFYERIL
Sequence of UCHL1 (P09936 whole entry, looked up): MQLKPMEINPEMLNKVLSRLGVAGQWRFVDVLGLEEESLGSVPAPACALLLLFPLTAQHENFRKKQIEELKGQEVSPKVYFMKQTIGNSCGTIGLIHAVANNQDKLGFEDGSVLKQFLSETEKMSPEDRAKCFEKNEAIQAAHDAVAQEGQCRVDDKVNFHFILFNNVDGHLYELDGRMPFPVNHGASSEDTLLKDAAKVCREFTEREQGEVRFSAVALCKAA

CNC(=O)C1CCN(C(=O)CCl)CC1
inactive: OTUD6B -0.163 | OTUD7B -0.121 | PRPF8 -0.218 | PSMD7 0.12 | UCHL1 -0.544 | UCHL3 0.53 | UCHL5 -0.0712 | USP10 -0.383 | USP15 -0.0196 | USP16 0.31
